What was measured:
[1] = tested on: Vero E6 infected with SARS-CoV-2; assay: morphology score (similarity to uninfected cells); higher = more like uninfected cells; settings: 24 h
[2] = tested on: Vero E6 infected with SARS-CoV-2; assay: SARS-CoV-2 infection rate relative to infected DMSO; higher = more infection, active = 60 or less; settings: 24 h

| SMILES | morphology score [1] | SARS-CoV-2 infection rate [2] |
| --- | --- | --- |
| O=C(c1ccc(-c2ccc(Cl)cc2)o1)N(Cc1ccccn1)c1ccc(N2CCNCC2)cc1 (0.833333 µM) | 0.128 | 106% (inactive) |
| O=C1c2ccccc2-c2n[nH]c3cccc1c23 [pyrazolanthrone] (10 µM) | 0.0961 | 106% (inactive) |
| O=C1S/C(=C\c2ccc(OCc3cccc(B(O)O)c3)cc2)C(=O)N1Cc1ccc(F)cc1 (10 µM) | 0.0573 | 104% (inactive) |
| O=C(NC(NC(=S)Nc1ccc(F)c([N+](=O)[O-])c1)C(Cl)(Cl)Cl)C(c1ccccc1)c1ccccc1 (stereo not drawn) (0.833333 µM) | 0.0472 | 104% (inactive) |
| CN(C(=O)Cc1ccccc1)[C@H](CN1CCCC1)c1ccccc1 (10 µM) | 0.0751 | 102% (inactive) |
| CC1=C(CCC(=O)O)c2cc3[nH]c(cc4nc(cc5[nH]c(cc1n2)c(C)c5C(C)O)C(C)=C4C(C)O)c(C)c3CCC(=O)O (stereo not drawn) [hematoporphyrin] (10 µM) | -0.184 | 116% (inactive) |
| C=CCN(C)CCCCCCOc1ccc(C(=O)c2ccc(Br)cc2)c(F)c1 (10 µM) | 0.728 | 33.5% (active) |
| CN(C)C(=O)CCSC(SCCC(=O)O)c1cccc(/C=C/c2ccc3ccc(Cl)cc3n2)c1 (stereo not drawn) (10 µM) | 0.011 | 108% (inactive) |
| O=C1Nc2cc(Cl)c(Cl)cc2N2CCNC[C@H]12 (10 µM) | 0.179 | 108% (inactive) |
| Cc1cc(C(=O)Nc2cc(Oc3ccc4nc(NC(=O)C5CC5)cn4n3)ccc2C)n(C)n1 (10 µM) | 0.227 | 102% (inactive) |
| CC(=O)OCC1=C(C(=O)O)N2C(=O)[C@@H](NC(=O)CSc3ccncc3)[C@H]2SC1 [cephapirin] (10 µM) | -0.142 | 93.5% (inactive) |
| COc1cc2c(cc1OC)-c1cc3nc4ccccc4nc3n1C(C)(C)C2 (10 µM) | 0.134 | 91% (inactive) |
| COc1cc2c(CCNC(C)=O)c[nH]c2cc1Cl [6-chloromelatonin] (10 µM) | 0.0228 | 104% (inactive) |
| C=CCc1ccc(O)c(-c2ccc(O)c(CC=C)c2)c1 [honokiol] (10 µM) | 0.432 | 80.5% (inactive) |
| COc1ccc(-c2ccc3c(N4CCOC[C@@H]4C)nc(N4CCOC[C@@H]4C)nc3n2)cc1CO (0.833333 µM) | -0.0692 | 105% (inactive) |
| CCC(CC)[C@H](NC(C)=O)[C@@H]1[C@H](O)[C@@H](C(=O)O)C[C@H]1NC(=N)N [peramivir] (10 µM) | 0.00579 | 102% (inactive) |
| CC1(C)Cc2c(-c3ccccc3)c(-c3ccc(Cl)cc3)c(CC(=O)O)n2C1 [licofelone] (10 µM) | 0.31 | 105% (inactive) |
| O=C(NC[C@H]1CN(c2ccc(N3CCOCC3=O)cc2)C(=O)O1)c1ccc(Cl)s1 [Rivaroxaban (Xarelto)] (10 µM) | 0.193 | 97.5% (inactive) |
| O=c1ccc2ccc(O)c(O)c2o1 [daphnetin] (10 µM) | 0.0316 | 110% (inactive) |
| CCC(C)(C)C(=O)C(=O)N1CCC[C@H]1C(=O)OCCCc1cccnc1 (10 µM) | -0.0394 | 116% (inactive) |
| C[C@@H](c1nc(-c2ccc(C#N)cc2)cs1)[C@](O)(Cn1cncn1)c1ccc(F)cc1F [ravuconazole] (10 µM) | 0.0292 | 107% (inactive) |
| NC(=O)NO [hydroxyurea] (10 µM) | 0.223 | 100% (inactive) |
| NC(=O)c1cnc(N[C@@H]2CCCC[C@@H]2N)nc1Nc1cccc(-n2nccn2)c1 (10 µM) | 0.582 | 17.5% (active) |
| O=C(COP(=O)(O)O)[C@@H](O)[C@H](O)[C@H](O)COP(=O)(O)O [fosfructose] (10 µM) | -0.202 | 120% (inactive) |
| O=C(C=Cc1ccccc1)NC(NC(=S)Nc1ccc(Cl)cc1)C(Cl)(Cl)Cl (stereo not drawn) (10 µM) | -0.143 | 106% (inactive) |
| OCCN1CCN(CC/C=C2/c3ccccc3Sc3ccc(Cl)cc32)CC1 [zuclopenthixol] (0.833333 µM) | 0.0109 | 110% (inactive) |
| O=C(C(c1ccccc1)c1ccccc1)N1CCN(CC(O)COc2cccc3ncccc23)CC1 (stereo not drawn) [dofequidar] (10 µM) | 0.14 | 89.5% (inactive) |
| N=C(N)NC(=N)Nc1cccc(Cl)c1 [m-chlorophenylbiguanide] (10 µM) | -0.0474 | 108% (inactive) |
| O=C(c1ccc2nccnc2c1)N1CCCCC1 [ampalex] (10 µM) | -0.0456 | 104% (inactive) |
